# The list is not random: actives were taken first. Their share in the collection is about 1.5%.
# eIF4H FP inh: human eIF4H binding inhibitors, primary screen, translation initiation inhibitor project, biochemical, uHTS, fluorescence polarization; hit rate 0.94% among 290,000; inhibition, % at 35 µM; Eukaryotic translation initiation factor 4H (Homo sapiens), Q15056; eIF4H fluorescence polarization binding assay;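 further: calls also rest on retests at 20 µM and on dose response follow-up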
# PABP FP inh: PABP poly(A) RNA binding inhibitors, primary screen, biochemical, fluorescence polarization, uHTS. calls only at 35 µM. AID 2014, 2009. Polyadenylate-binding protein 1 (Homo sapiens), P11940. hit rate 1% among 290,000;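 further: calls also rest on retests at 20 µM and on dose response follow-up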
# MLLE-PAM2 inh: inhibitors of PABP1 MLLE–PAM2 peptide binding, primary screen, biochemical, fluorescence polarization, FITC-PAM2, GST-MLLE; Polyadenylate-binding protein 1 (Homo sapiens), P11940; inhibition, % at 20 µM; hit rate 0.36% among 360,000; AID 588489, 2011; in the data active means inhibition above about 35%, passing the limit was not always enough
# eIF4E 4G PPI: eIF4E–eIF4G protein interaction inhibitors, primary screen, biochemical, uHTS, TR-FRET, eIF4GI fragment; inhibition, % at 21.7 µM; AID 782, 2007; TR-FRET eIF4E-eIF4GI(517-606) binding, 2 h; Eukaryotic translation initiation factor 4E (Mus musculus) + Eukaryotic translation …; hit rate 0.37% among 220,000;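 active means inhibition above about 30%, limit read from the data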
# Numbers stand for hits; – = inactive; ? = inconclusive; · = not tested or not shown; + = active, no number. Unless noted, how the calls were made is not given here.
SMILES,eIF4H FP inh,PABP FP inh,MLLE-PAM2 inh,eIF4E 4G PPI
COc1cc(Cn2c3ccc(NC(=S)NCc4ccc(C)cc4)cc3c(=O)n2C)ccc1F,·,·,–,·
O=C(CSc1nc2[nH]ncc2c(=O)[nH]1)Nc1nccs1,+,+,·,–
COc1ccc(C(CC(=O)N2CCOCC2)c2c(OC)cc(OC)c3c(-c4ccccc4)cc(=O)oc23)cc1 (configuration not stated),93.0,+,–,–
CCCSc1nnc(NC(=O)CSc2sc3c(O)cc(=O)[nH]c3c2C#N)s1,72.0,+,–,·
CCOC(=O)c1c(CSc2ccc(C)cc2)n(C)c2cc(Br)c(O)c(CN(C)C)c12,–,–,100,–
O=C1CC(SCCc2nc3ccccc3[nH]2)C(=O)N1c1ccc(F)cc1 (configuration not stated),–,–,–,–
Cn1cccc1/C=C1\CC(C(C)(C)C)C/C(=C\c2cccn2C)C1=O (configuration not stated),51.2,+,–,–
Cc1ccc2nc(Cl)c(C3CC(c4cccs4)=NN3C(=O)CCCC(=O)O)cc2c1 (configuration not stated),–,–,–,–
COc1ccc([N+](=O)[O-])cc1/C=N/NC(=O)CNC(=O)c1cccc(F)c1,–,–,–,–
CN1CCN(c2cc(N3CCN(C(=O)c4ccco4)CC3)c3c4c(onc24)-c2ccccc2C3=O)CC1,93,+,–,·
Cc1ccccc1Cn1c(C)c(C(=O)NCC(C)C)sc1=O,·,·,–,·
O=C(O)CN1C(=O)/C(=C\c2cc(Br)ccc2OCc2ccccc2Cl)SC1=S,59.5,+,–,·
O=C(COC(=O)c1cccc([N+](=O)[O-])c1)NCC1CCCO1 (configuration not stated),+,+,–,–
Cc1ccc(SCC(=O)c2ccc(CC(=O)O)s2)cc1,74,–,–,–
O=C1Nc2ccccc2/C1=N/c1sc2c(c1C(=O)NCCc1ccccc1)CCCC2,–,–,–,–
COc1ccc(-c2ncncc2-c2ccc(Cl)cc2)c(O)c1,–,–,–,83
CC(C)N(C)c1ncnc2c1ncn2[C@H]1CN(Cc2ccc(-c3ccccc3)cc2)C[C@@H](CO)O1,·,·,–,·
C=C(C)CN(CC)c1nc(N)c(C#N)c(CC#N)c1C#N,84.1,+,–,–
CCc1nnc(NS(=O)(=O)c2ccc(NS(=O)(=O)c3ccc(NC(C)=O)cc3)cc2)s1,–,–,·,–
COc1ccc(NC(=O)C(=O)N/N=C/c2cccnc2)cc1,–,–,–,85
O=C(NC(c1ccc(Cl)cc1)c1ccccn1)C1CCN(CCOc2ccc(Cl)cc2Cl)CC1 (configuration not stated),·,·,–,·
O=C(CCCN1C(=O)/C(=C/c2ccco2)SC1=S)Nc1cccc(C(=O)O)c1,94.1,+,–,–
Cc1ccc(Nc2nc3ccccc3nc2-n2nc(C)cc2C)cc1,–,–,–,52
Cc1ccccc1-c1nnc2s/c(=C\c3ccc(N(C)C)cc3)c(=O)n12,82.4,+,·,·
CCOc1ccc(/C=c2\sc3nc(-c4ccco4)nn3c2=O)cc1OCC,–,–,43.3,–
SMILES,eIF4H FP inh,PABP FP inh,MLLE-PAM2 inh,eIF4E 4G PPI
CCCc1nc2c(C)cc(Br)cn2c1Cc1ccccc1,·,·,–,·
CC(=O)C1=C(O)C(=O)N(CCC(=O)O)C1c1ccccc1[N+](=O)[O-] (configuration not stated),–,–,–,–
Oc1ccc(C=Nc2cccc3ncccc23)c(O)c1,–,+,–,–
CCOC(=O)/C(C#N)=C/c1c(Oc2cccc(C)c2)nc2c(C)cccn2c1=O,–,–,–,–
O=C(O)/C=C/c1ccc(O)c(O)c1,–,–,–,–
CC(=O)NC(Cc1ccccc1)C(=O)OCC(=O)c1ccccc1 (configuration not stated),–,–,–,–
Cc1ccc2nc(CSc3nnc(Nc4ccccc4F)s3)cc(=O)n2c1,69.7,+,–,–
Cc1cc(Cl)ccc1NC(=S)NC(C)(C)C,–,–,40,–
O=S(=O)(Nc1nc2ccccc2nc1NCCO)c1cccc(Cl)c1,–,–,–,–
Cc1ccc(-c2nn(-c3ccccc3)cc2C(=O)O)o1,101.9,+,·,–
